Source: PubChem BioAssay AID2058 (Sanford-Burnham Center for Chemical Genomics, 2009)
The campaign covered roughly 290,000 compounds. About 150 (0.052%) were called active.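 The calls were made as follows: active = inhibition of at least 50% with at least 30 cells and total cytoplasm GFP at most 10,000,000; inconclusive = under 30 cells or total GFP of 10,000,000 plus; inactive = the rest.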 This excerpt belongs to a sample that is enriched for actives. Results with a measured potency or affinity are listed apart.

These compounds were tested against G-protein coupled receptor 35 (Homo sapiens) (UniProt Q9HC97) (assay: GPR35 antagonists blocking zaprinast-driven arrestin recruitment, primary screen, imaging, U2OS, beta-arrestin-GFP, zaprinast agonist (AID 2058)). Conditions: U2OS GPR35 beta-arrestin-GFP translocation imaging, zaprinast antagonism; at 10 µM; active compounds read high.
Chain of G-protein coupled receptor 35 (Homo sapiens) (Q9HC97 whole entry, looked up): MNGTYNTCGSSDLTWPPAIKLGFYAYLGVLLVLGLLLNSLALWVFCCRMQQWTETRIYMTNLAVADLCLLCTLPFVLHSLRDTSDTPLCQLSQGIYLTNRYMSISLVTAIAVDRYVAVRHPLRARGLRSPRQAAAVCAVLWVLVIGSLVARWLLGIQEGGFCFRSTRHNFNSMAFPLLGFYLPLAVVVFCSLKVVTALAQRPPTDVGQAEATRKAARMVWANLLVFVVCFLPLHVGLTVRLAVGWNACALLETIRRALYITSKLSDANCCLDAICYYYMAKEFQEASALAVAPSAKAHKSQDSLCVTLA

Compound	inhibition
Cc1ccc(Cn2ncc3c(N4CCN(Cc5ccc(Cl)cc5)CC4)ncnc32)cc1	11.6% (inactive)
O=S(=O)(NCCSc1ccccc1)c1cccs1	-13.8% (inactive)
CCCN1C(=O)/C(=C/c2c(N3CCNC(=O)C3CC(=O)OCC)nc3c(C)cccn3c2=O)SC1=S (stereo not given)	33% (inactive)
O=C1CCCN2N=C(SCC(=O)Nc3ccccc3C(F)(F)F)SC2=N1	1.9% (inactive)
COc1ccc(/C=N/N2C(=O)CN(C(=O)c3ccccc3)C2c2ccc(OC)cc2)cc1 (stereo not given)	1.5% (inactive)
COc1ccccc1N1CCN(CCCn2c(=S)[nH]c3ccccc3c2=O)CC1	-1.1% (inactive)
CC(C)NCCOCCOc1ccccc1F	12.6% (inactive)
CCOC(=O)c1cnn(CCOC(=O)C2CC2)c1NC(=O)C1CC1	-5.8% (inactive)
Cc1cc(C)c(NC(=O)NC2CCCCC2)c(C)c1	-0.9% (inactive)
COc1ccc(C(=O)/C=C/C(=O)N(CC(=O)NC2CCCCC2)CC2CCCO2)c(O)c1 (stereo not given)	69.1% (active)
CC(=C\c1ccccc1)/C=C1/SC(=O)N(CCCC(=O)Nc2ccc(C(=O)O)cc2)C1=O	108% (active)
COc1cccc(/C=C2\SC(=S)N(CCC(=O)Nc3ccc(O)cc3)C2=O)c1	-4.8% (inactive)
O=C(CN1C(=O)S/C(=C\C=C\c2ccccc2)C1=O)Nc1ccc(C(=O)O)cc1	-0.2% (inactive)
CCN(CC)S(=O)(=O)c1ccc(Cl)c(NC(=O)c2ccccc2C)c1	4.8% (inactive)
CC(C)(C)CC(C)(C)NC(=S)Nc1ccc(S(=O)(=O)N2CCOCC2)cc1	-2.7% (inactive)
CCC(C(=O)O)n1nc(-c2ccccc2)c2cc(Cl)ccc21 (stereo not given)	-3.2% (inactive)
CCCc1ccc(/C=C2\C(=O)c3ccccc3C(O)=C2C(=O)OCC)cc1	21.2% (inactive)
CC(=O)N(C1=C(O)c2ccccc2C(=O)C1=O)C1CCCCC1	-5.2% (inactive)
O=C(NCc1nnc(SCc2ccc(F)cc2)n1-c1ccccc1)C12CC3CC(CC(C3)C1)C2	-5.2% (inactive)
N#C/C(=C\c1ccc(N2CCOCC2)o1)c1nc2ccccc2[nH]1	26.1% (inactive)
Cc1nn(-c2ccccc2)nc1C(N)=O	12.1% (inactive)
CCC(Oc1ccc2ccccc2c1)C(=O)O (stereo not given)	6.8% (inactive)
CCN(CC)c1ccc2c(C)c(Cl)c(=O)oc2c1	8.4% (inactive)

Compound	inhibition
O=C(/C=C\c1ccco1)c1ccc(NC(=O)c2ccco2)cc1	15.5% (inactive)
c1ccc(-c2ccc(SCc3cccnc3)nn2)nc1	-18.4% (inactive)
CC(C)CCn1c(CN2CCOCC2)nc2c1c(=O)n(C)c(=O)n2C	-9.6% (inactive)
CC1=C(C(=O)OCc2ccccc2)C(c2ccccc2Cl)NC(=O)N1CCCCCC(=O)O (stereo not given)	0.1% (inactive)
O=C(NN1CCOCC1)c1ccccc1Br	2.6% (inactive)
COc1cccc(C(=O)NC(=S)Nc2ccccc2N2CCCCC2)c1	9.4% (inactive)
CCOC(=O)/C=C(C)\C=C\c1c[nH]c2ccccc12	-3.8% (inactive)
NNC(=O)c1oc2nc(-c3cccs3)cc(-c3ccco3)c2c1N	-11.1% (inactive)
COc1cccc(N2C(=O)CC(NNC(=O)c3cccs3)C2=O)c1 (stereo not given)	-15.4% (inactive)
COc1ccc(C2=NOC(C(=O)Nc3cccc(O)c3)C2)cc1 (stereo not given)	-13.8% (inactive)
COC(=O)CSc1nc2ccc(NC(=O)c3ccccc3C(=O)N3CCOCC3)cc2s1	-10.4% (inactive)
CCOCC(O)CS(=O)(=O)c1ccccn1 (stereo not given)	-4.6% (inactive)
Cc1ccc(C(OCC(O)CNC(CO)C(O)c2ccc([N+](=O)[O-])cc2)c2ccccc2)cc1 (stereo not given)	2% (inactive)
CC(C)c1ccc[n+](-c2nc([O-])sc2C=O)c1	-8.7% (inactive)
CSc1nc2ccccc2cc1/C=C(\C#N)c1ccccc1	3.1% (inactive)
N#C/C(=C/c1ccc(N2CCOCC2)o1)C(=O)NC1CCCCC1	9.2% (inactive)
COc1ccc(NC(=S)N(CCN2CCOCC2)Cc2cc3cc4c(cc3[nH]c2=O)OCO4)cc1	-1.5% (inactive)
Cc1cc(-c2nn(-c3ccccc3F)cc2CN2CCC(O)CC2)c(C)s1	-0.9% (inactive)
Cc1ccc(C2C3CN(C(C)C)CC=C3C(C#N)=C(N)C2(C#N)C#N)cc1 (stereo not given)	100% (active)
N#CC1=C(N)C(C#N)(C#N)[C@H](c2ccncc2)[C@H]2CN(C(=O)OCc3ccccc3)CC=C12	1% (inactive)
COc1ccc(N2CCN(C(=O)C(=O)c3cn(CC(=O)N4CCCCCC4)c4ccccc34)CC2)cc1	2.6% (inactive)
CCn1c(O)c(/C=C/C=C/C=Nc2ccccc2)sc1=S	-0.5% (inactive)
Cc1cc(NC(=O)CSc2nnc(-c3c[nH]c4ccccc34)n2-c2ccc(Cl)cc2)no1	3.9% (inactive)

Compound	inhibition
O=C(CCN1C(=O)c2ccncc2C1=O)Nc1ccc(F)cc1	3.7% (inactive)
CCOc1ccc(/C=C/C(=O)c2ccccc2)cc1	7% (inactive)
COCCCNC(=S)N(CCCN(C)C)Cc1cc2cc3c(cc2[nH]c1=O)OCCO3	-7.4% (inactive)
O=C(Nc1ccccn1)C1(c2ccccc2)CCCC1	3% (inactive)
O=C(CCCn1c(=O)[nH]c2cc(Cl)ccc2c1=O)NCCCN1CCCC1	1.1% (inactive)
Cc1cc(-c2nnc(SCC(=O)Nc3ccccc3Cl)n2C)no1	18.2% (inactive)
CCN1/C(=C/C=C/C=C/C=C/c2sc3ccccc3[n+]2CC)Sc2ccccc21	44.3% (inactive)
CC(C)c1ccc(NC(=O)CSc2nc3ccsc3c(=O)n2CCC(=O)O)cc1	6.9% (inactive)
CC(C)(C)c1ccc2c(c1)C(=O)c1ccccc1C2=O	-1.9% (inactive)
CC(=O)N(c1ccccc1)C1CCCC1	-22.8% (inactive)
O=C(CCCN1C(=O)/C(=C/c2cccs2)SC1=S)Nc1ccc(O)c(C(=O)O)c1	99.6% (active)
COc1ccc(/C=C2/SC(=S)N(Cc3ccccc3)C2=O)cc1O	-18.7% (inactive)
O=C1/C(=C\c2cc([N+](=O)[O-])ccc2O)SC(=S)N1Cc1ccc(Cl)cc1	61.1% (active)
C=CCCCCCCCCc1nc(=S)[nH][nH]1	-18.8% (inactive)
Cn1c(=O)n(CC(=O)N2CCOCC2)c2ccccc21	-9.9% (inactive)
Cc1ccc(S(=O)(=O)N/N=C/c2cccc(OC3CSC3)c2)cc1	9.4% (inactive)
NNC(=O)c1oc2nc(-c3ccco3)cc(-c3ccco3)c2c1N	92.5% (active)
Cc1ccc(C(=O)C(C)OC(=O)c2cc3cc([N+](=O)[O-])ccc3oc2=O)cc1 (stereo not given)	-8.8% (inactive)
COc1ccc(/C=C2\OC(=S)N(C)C2=O)cc1	22.6% (inactive)
Cc1cc(C)cc(N=Cc2[nH]c3ccc(Br)c(Cl)c3c2O)c1	41% (inactive)
O=C(Cc1cccc2ccccc12)Nc1cc(Cl)ccc1C(=O)O	-3.5% (inactive)
CC1Cc2ccccc2N1C(=O)CSc1nc(-c2ccccc2)cs1 (stereo not given)	-14.5% (inactive)
CCC1CCCCN1S(=O)(=O)c1ccc(NC(=O)c2ccncc2)cc1 (stereo not given)	-21.5% (inactive)

Compound	inhibition
CC(C)CCN1CCNC(=O)C1CC(=O)NCCCN1CCOCC1 (stereo not given)	-0.8% (inactive)
NS(=O)(=O)c1ccc(CCNC(=O)CCCOc2ccccc2)cc1	3.9% (inactive)
O=C1C(=O)N(CCN2CCOCC2)C(c2cccc(Cl)c2)/C1=C(\O)c1ccc2c(c1)OCCO2 (stereo not given)	-1.2% (inactive)
N#Cc1c(Cl)nc(SCc2ccccc2)nc1-c1ccccc1	10.7% (inactive)
CC(C)N1C(=O)S/C(=C\c2ccc(-c3ccc(Cl)c(C(=O)O)c3)o2)C1=O	-27.6% (inactive)
Cc1c(C(=O)Nc2ccc3c(c2)OCCO3)sc2ncnc(N3CCCCC3C)c12 (stereo not given)	1.3% (inactive)
CCC(C)[C@H](NC(=O)N1CCn2c1nc1ccccc12)C(=O)NCC1CCCO1 (stereo not given in full)	-10.9% (inactive)
CCc1nnc(NS(=O)(=O)c2ccc(NC(=S)NC(=O)/C=C/c3ccc(F)cc3)cc2)s1	11.3% (inactive)
NC1=NC(=O)C2(COC(c3cccnc3)OC2)S1 (stereo not given)	-12.6% (inactive)
CC(C)(C)OC(=O)N1CCN(c2ccc(CNC(=O)c3ccc(Cl)cc3)cc2)CC1	4% (inactive)
COc1cc(C(=S)N2CCOCC2)ccc1OC(=O)c1cc([N+](=O)[O-])c(C)c([N+](=O)[O-])c1	10.7% (inactive)
N=c1c2c3c(sc2ncn1N)CCC3	4.1% (inactive)
COC(=O)c1sc(N2C(=O)C(O)=C(C(=O)c3ccc(C)o3)C2c2ccc(F)cc2)nc1C (stereo not given)	100% (active)
CCCCC[C@H]1CN(CCCC)C(=O)[C@@H]1CC(=O)NCc1ccc(OC)cc1	8.5% (inactive)
C#CCOCCOCCOCCNc1nc(N2CCN(C(=O)[C@H]([C@@H](C)CC)n3cc(CCCN=C(N)N)nn3)CC2)nc(N2CCN(C(=O)[C@H](Cc3ccc(O)cc3)n3cc(CCO)nn3)CC2)n1	-6.4% (inactive)
O=C(NC1CCCCCC1)C1CCCN(S(=O)(=O)c2cccs2)C1 (stereo not given)	-5.5% (inactive)
CC(=O)Nc1sc(N/N=C\c2ccc(O)cc2)nc1-c1cccs1	-8.9% (inactive)
O=[N+]([O-])c1ccc2[nH]nc(-c3ccccc3)c2c1	-6.7% (inactive)
COc1ccc(NC(=S)N(CCN2CCOCC2)Cc2cc3cc4c(cc3[nH]c2=O)OCCO4)cc1	98.1% (active)
CCOC(=O)c1c(-c2ccc(C)cc2)csc1NC(=O)/C(C#N)=C/c1ccc(O)c(OC)c1	2.7% (inactive)
CN1C2C=C3C(C#N)=C(N)C(C#N)(C#N)[C@@H](c4ccsc4)[C@@H]3C1CC2 (stereo not given in full)	-6.4% (inactive)
